Usually viability stands for a read-out of living cells in per cent, often relative to untreated cells.

This assay can be described thus: reversal of MRP1-mediated doxorubicin resistance, primary screen, H69AR cells, doxorubicin co-treatment (AID 602).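 As to differential viability (reversal): larger differential means the compound sensitizes cells more to doxorubicin.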 Particulars: CellTiter-Glo, 72 h, at 10 µM; for differential viability (reversal): stronger effect = higher value.
The mark [1] stands for this setting: H69AR cells + 2 uM doxorubicin, measured here: viability with 2 uM doxorubicin, stronger effect = lower value.
Where [2] appears, read: H69AR cells, measured here: cytotoxicity without doxorubicin.

Each structure is given as a SMILES string. About 35 (0.04%) of roughly 85,000 compounds were called active.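 The calls were made as follows: active = viability drop by adding the cancer drug above about 55%, with treated viability meeting a 40% cutoff (limit read from the data); inactive = the rest, inconclusive results apart.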 Many of the other results were omitted from the sample, so actives are more common in it than they were.

Turning to `Cc1cccc(OCCCC(=O)Nc2ccc(S(=O)(=O)N3CCCC3)cc2)c1`, under “H69AR cells + 2 uM doxorubicin”, the differential viability (reversal) is 6.98% (inactive). The viability reads like this: under setting [1], 82.2%; under setting [2], 89.2%.

Regarding `CCOc1c(Br)cc(/C=C2\C(=O)N(CCC#N)N=C2C)cc1OC`, where the note is “H69AR cells + 2 uM doxorubicin”, the differential viability (reversal) was -46.8% (inactive). The viability worked out at 73% under setting [1] and 26.2% under setting [2].

For the compound `CCOc1ccc(Nc2nc(Cc3nnc(SCC(=O)c4ccc(C)cc4)o3)cs2)cc1`, the differential viability (reversal) (H69AR cells + 2 uM doxorubicin) is -4.34% (inactive). Also, the viability under setting [1] was found to be 92.9% and the viability under setting [2] was 88.6%.

`O=c1[nH]c2c(c(=O)n1Cc1ccccc1)CCC2`: the differential viability (reversal) (H69AR cells + 2 uM doxorubicin) is 3.8% (inactive). Besides, the viability under setting [1] is 94.9% and the viability under setting [2] turned out to be 98.7%.

With `Cc1cccc(NC(=O)C2CC(=O)OC23CCCC3)c1` (centres undefined), under “H69AR cells + 2 uM doxorubicin”, the differential viability (reversal) is 6.22% (inactive). Moreover, the viability reads like this: under setting [1], 95.5%; under setting [2], 102%.

On to `Cc1csc(OCC(=O)Nc2ccc(C)c(C)c2)n1`, for which, for the setting “H69AR cells + 2 uM doxorubicin”, the differential viability (reversal) is 0.06% (inactive). The viability under setting [1] came to 107% and the viability under setting [2] was 107%.

Turning to `CCCOn1c(-n2nc(C)cc2C)nc2ccccc2c1=O`, where the note is “H69AR cells + 2 uM doxorubicin”, the differential viability (reversal) was 4.29% (inactive). The viability runs as follows: under setting [1], 89.5%; under setting [2], 93.8%.

Regarding `COC(=O)CSc1snnc1-c1ccc(Cl)c(Cl)c1`, the differential viability (reversal) (H69AR cells + 2 uM doxorubicin) was 8.05% (inactive). Further, the viability by setting is: under setting [1], 89.3%; under setting [2], 97.3%.

In the case of `Cc1ccc(C(=O)N/N=C/c2sc(=O)n(Cc3cccc(C(=O)O)c3)c2Cl)cc1`, the differential viability (reversal) (H69AR cells + 2 uM doxorubicin) was -5.62% (inactive). The viability was determined as 92.7% under setting [1] and 87.1% under setting [2].

As to `COC(=O)c1ccc(Sc2ccc(F)cc2)c(N)c1`, the differential viability (reversal) (H69AR cells + 2 uM doxorubicin) was 11.2% (inactive). Moreover, the viability is, setting by setting: under setting [1], 97.4%; under setting [2], 109%.

Regarding `Cc1nc2ccccc2n1C(=O)N1CCOCC1`, for the setting “H69AR cells + 2 uM doxorubicin”, the differential viability (reversal) was -2.57% (inactive). For the same compound, the viability under setting [1] was 85.1% and the viability under setting [2] was found to be 82.5%.

Regarding `COC(=O)CNC(=O)c1ccccc1F`, the differential viability (reversal) (H69AR cells + 2 uM doxorubicin) was -4.37% (inactive). The viability runs as follows: under setting [1], 89.6%; under setting [2], 85.2%.

Regarding `CC1(C)CCc2nc(SCc3ccccc3)c(C#N)cc2C1`, the differential viability (reversal) (H69AR cells + 2 uM doxorubicin) was 3.69% (inactive). For the same compound, the viability reads like this: under setting [1], 77.7%; under setting [2], 81.4%.

As to `CS(=O)(=O)N(CC(=O)Nc1ccc(Cl)c(Cl)c1)C1CCCCC1`, the differential viability (reversal) (H69AR cells + 2 uM doxorubicin) is -18.2% (inactive). The viability under setting [1] stood at 34.8% and the viability under setting [2] was determined as 16.6%.

Turning to `O=C(NCC1CCC(C(=O)O)CC1)OCc1ccccc1` (centres undefined), the differential viability (reversal) (H69AR cells + 2 uM doxorubicin) is 6.33% (inactive). For the same compound, the viability is 92.2% under setting [1] and 98.5% under setting [2].

As to `O=C(CCN1C(=O)c2ccccc2C1=O)Nc1cccc(F)c1`, the differential viability (reversal) (H69AR cells + 2 uM doxorubicin) was 0% (inactive). For the same compound, the viability reads like this: under setting [1], 98.2%; under setting [2], 98.2%.

As for `COC(=O)/C(NC(C)=O)=C(\C)c1ccc(Cl)cc1`, the differential viability (reversal) (H69AR cells + 2 uM doxorubicin) was -15.7% (inactive). For the same compound, the viability amounted to 118% under setting [1] and 102% under setting [2].

As to `CCN(CC)S(=O)(=O)c1cc([N+](=O)[O-])ccc1NNC(=O)Nc1ccccc1`, the differential viability (reversal) (H69AR cells + 2 uM doxorubicin) was 0.11% (inactive). For the same compound, the viability is, setting by setting: under setting [1], 89.8%; under setting [2], 89.9%.

As to `CC1(C)OC(=O)N2CCc3ccccc3C21C` (centres undefined), the differential viability (reversal) (H69AR cells + 2 uM doxorubicin) is 3.59% (inactive). For the same compound, the viability stood at 88% under setting [1] and 91.6% under setting [2].

Regarding `O=C(c1ccccc1Oc1ccccc1)N1CCN(c2ccc(F)cc2)CC1`, the differential viability (reversal) (H69AR cells + 2 uM doxorubicin) is 4.49% (inactive). Further, the viability under setting [1] is 95.8% and the viability under setting [2] was determined as 100%.

For the compound `O=C(COC(=O)c1n[nH]c2ccccc12)NCc1ccccc1`, the differential viability (reversal) (H69AR cells + 2 uM doxorubicin) was 1.28% (inactive). Besides, the viability under setting [1] came out at 95.4% and the viability under setting [2] is 96.7%.

`CS(=O)(=O)N(CC(O)Cn1c2ccccc2c2ccccc21)c1cccc2ccccc12` (centres undefined): the differential viability (reversal) (H69AR cells + 2 uM doxorubicin) is -10.3% (inactive). In addition, the viability reads like this: under setting [1], 12%; under setting [2], 1.71%.

For the compound `CO/N=C(/CS(=O)(=O)c1ccc(Br)cc1)c1ccc(OC)cc1`, the differential viability (reversal) (H69AR cells + 2 uM doxorubicin) is -26.9% (inactive). In addition, the viability is, setting by setting: under setting [1], 58.3%; under setting [2], 31.4%.

As to `O=C1C2C3C=CC(C4CC34)C2C(=O)N1/N=C/c1ccc(-c2ccccc2[N+](=O)[O-])o1` (centres undefined), the differential viability (reversal) (H69AR cells + 2 uM doxorubicin) is 16.1% (inactive). In addition, the viability runs as follows: under setting [1], 70.3%; under setting [2], 86.5%.

For the compound `CCCCNC(=O)OC(C)CNC(=O)OC` (centres undefined), for the setting “H69AR cells + 2 uM doxorubicin”, the differential viability (reversal) was -15% (inactive). Besides, the viability amounted to 111% under setting [1] and 95.6% under setting [2].

As to `CC(CO)N1CCS(=O)(=O)CC1` (centres undefined), the differential viability (reversal) (H69AR cells + 2 uM doxorubicin) was 9.77% (inactive). Further, the viability stood at 83.8% under setting [1] and 93.6% under setting [2].

As for `O=C(/C=C/NNC(=O)c1cccc(Br)c1)c1ccccc1`, the differential viability (reversal) (H69AR cells + 2 uM doxorubicin) is -16.9% (inactive). For the same compound, the viability by setting is: under setting [1], 78.5%; under setting [2], 61.5%.

`O=C(c1cccc(F)c1)N1CCC(O)(c2cccnc2)CC1`: the differential viability (reversal) (H69AR cells + 2 uM doxorubicin) is 5.21% (inactive). Besides, the viability is 82.9% under setting [1] and 88.1% under setting [2].

Regarding `Oc1ccccc1CNc1ncc(Br)cc1Br`, the differential viability (reversal) (H69AR cells + 2 uM doxorubicin) is -9.74% (inactive). In addition, the viability reads like this: under setting [1], 83.2%; under setting [2], 73.5%.

Take `CCOC(=O)c1ccc(COC(=O)CCc2nc(-c3ccccc3)c(-c3ccccc3)o2)cc1`: under “H69AR cells + 2 uM doxorubicin”, the differential viability (reversal) is -11.9% (inactive). Moreover, the viability runs as follows: under setting [1], 83.3%; under setting [2], 71.4%.

`Cc1ccc2cc(CCNC(=O)c3ccc4c(c3)OCO4)c(=O)[nH]c2c1`: under “H69AR cells + 2 uM doxorubicin”, the differential viability (reversal) is -5.04% (inactive). Further, the viability under setting [1] came out at 84.9% and the viability under setting [2] was determined as 79.8%.

Consider `CC(C)=C1SC(N2CCN(c3cccc(C)c3)CC2)=NC1=O`, for which, where the note is “H69AR cells + 2 uM doxorubicin”, the differential viability (reversal) was 15.1% (inactive). The viability was 81.8% under setting [1] and 96.9% under setting [2].

Regarding `CCN(CC)C(=O)CN(c1cccc(OC)c1)S(=O)(=O)c1ccc(C)cc1`, for the setting “H69AR cells + 2 uM doxorubicin”, the differential viability (reversal) is -12.4% (inactive). For the same compound, the viability is, setting by setting: under setting [1], 94.7%; under setting [2], 82.3%.

For `Cc1nnc(SCC(=O)Nc2ncc3c(n2)CC(C)(C)CC3=O)s1`, for the setting “H69AR cells + 2 uM doxorubicin”, the differential viability (reversal) is 16.1% (inactive). Moreover, the viability turned out to be 79.2% under setting [1] and 95.3% under setting [2].

With `Cc1cnc(NC(=O)C2CCCC2)s1`, where the note is “H69AR cells + 2 uM doxorubicin”, the differential viability (reversal) was -2.44% (inactive). Besides, the viability under setting [1] came out at 100% and the viability under setting [2] was 97.7%.

Take `O=C(NCc1ccco1)C1(c2ccc(Cl)cc2)CCCC1`: the differential viability (reversal) (H69AR cells + 2 uM doxorubicin) is -5.04% (inactive). The viability turned out to be 102% under setting [1] and 96.8% under setting [2].

Consider `CCOC(=O)/C(C#N)=C\c1c(C)cc(C)c(COC(C)=O)c1C`, for which the differential viability (reversal) (H69AR cells + 2 uM doxorubicin) is 5.79% (inactive). In addition, the viability is, setting by setting: under setting [1], 89.3%; under setting [2], 95.1%.

For `N=c1c2c3c(sc2nc2n1CCCCC2)CCCC3`, the differential viability (reversal) (H69AR cells + 2 uM doxorubicin) was 9.08% (inactive). Further, the viability under setting [1] amounted to 75.2% and the viability under setting [2] worked out at 84.3%.

These data come from PubChem BioAssay AID602 (SRMLSC, 2007).
